From PubChem
A selection: hits, their analogues and other compounds. The true share with any hit is near 0.82%.
cardiac RTF act – increases calcium sensitivity of human cardiac regulated thin filaments; 340,000 compounds, 0.24% hits; AID 493008; IANBD-labeled TnC RTF fluorescence at EC20 calcium; 0% EC20 calcium, 100% full calcium; activation, % at 7.2 µM;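 active = activation above the mean over all tested compounds plus 3 SD, cut at about 30% in these data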;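 also: rise in fluorescence read as greater calcium sensitivity of cardiac thin filaments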
Cardiac RTF inh – cardiac RTF calcium desensitization. IANBD-labeled cardiac RTF, Ca2+ fluorescence. inhibition, % at 7.15 µM. 340,000 compounds, 0.12% hits;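 active = inhibition above the mean inhibition of all tested compounds plus 3 SD, cut at about 17% in these data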;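 also: assay run at fixed EC70 calcium of 1.6 mM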
C-LANA FP – KSHV C-LANA DNA binding inhibition | MBP-C-LANA/FAM-LBS DNA binding, fluorescence polarization | inhibition, % at 9 µM | 340,000 compounds, 0.078% hits | AID 504423;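 active = highest replicate inhibition at or above 60% at 9 µM, even if other replicates fall short; inactive = all replicates below 60% inhibition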
eLon inh – inhibitors of E. coli Lon protease. P0A9M0. inhibition, % at 7.94 µM. 360,000 compounds, 0.42% hits. purified E. coli Lon protease, fluorescence polarization; in the data active = inhibition above about 13%, passing the limit was not always enough
Keap1 Nrf2 FP – Keap1-Nrf2 (human) interaction inhibition; Keap1 Kelch-Nrf2 peptide fluorescence polarization, 1536-well; inhibition, % at 9.4 µM; 340,000 compounds, 0.15% hits; AID 504523; in the data active = inhibition above about 12%; inconclusive = no clear call, values can overlap the other calls; inactive = below about 7.3%;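 also: human Keap1 Kelch domain with fluorescein labeled Nrf2 9mer peptide probe; higher means more block of Keap1 binding to Nrf2 peptide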
Target sequence (Q14145 whole entry, looked up, the tested form may be a part): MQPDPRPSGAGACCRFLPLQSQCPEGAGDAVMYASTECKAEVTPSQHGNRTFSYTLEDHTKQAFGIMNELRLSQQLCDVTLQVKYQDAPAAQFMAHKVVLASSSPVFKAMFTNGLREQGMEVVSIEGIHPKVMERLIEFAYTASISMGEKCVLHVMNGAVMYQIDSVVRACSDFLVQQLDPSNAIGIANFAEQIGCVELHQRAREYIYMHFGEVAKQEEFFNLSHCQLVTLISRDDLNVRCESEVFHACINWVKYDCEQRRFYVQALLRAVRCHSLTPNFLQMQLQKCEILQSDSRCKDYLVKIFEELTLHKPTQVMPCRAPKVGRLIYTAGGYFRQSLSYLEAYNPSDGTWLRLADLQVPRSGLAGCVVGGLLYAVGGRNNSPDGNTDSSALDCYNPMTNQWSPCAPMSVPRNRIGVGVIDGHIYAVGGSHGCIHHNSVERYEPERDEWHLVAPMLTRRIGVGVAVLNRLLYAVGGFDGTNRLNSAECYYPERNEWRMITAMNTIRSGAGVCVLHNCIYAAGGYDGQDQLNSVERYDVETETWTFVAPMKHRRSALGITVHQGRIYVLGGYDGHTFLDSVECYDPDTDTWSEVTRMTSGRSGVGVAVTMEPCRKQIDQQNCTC
eLon confirm – E. coli Lon inhibition confirmation | shares compounds with eLon inh | purified E. coli Lon, fluorescence polarization | inhibition, % at 7.94 µM | 1,400 compounds, 31% hits; in the data active = inhibition above about 16%
A number is an active result; – = inactive; ? = inconclusive; · = no result given; + = active, no number; ! = a repeat was not active.

SMILES | cardiac RTF act | Cardiac RTF inh | C-LANA FP | eLon inh | Keap1 Nrf2 FP | eLon confirm
COc1ccc(C(C(=O)NC2CCCC2)N(CC2CCCO2)C(=O)Cn2nnc(-c3ccc(C)o3)n2)cc1 (stereo not given) | – | – | – | 18.4 | – | –
COc1ccc(C(=O)NCCn2ccc3ccccc32)cc1OC | – | – | – | – | – | ·
CCC(CC)C(=O)Nc1nnc(CCc2ccccc2)s1 | – | – | – | – | – | ·
CSCCC(NC(=O)c1ccccc1Br)C(=O)NCC(c1ccco1)N1CCCCC1 (stereo not given) | – | – | – | – | – | ·
Cc1csc(SCC(=O)Nc2ccc3[nH]c(=O)[nH]c3c2)n1 | – | – | – | – | – | ·
OCCN1CCN(CC(O)COCCOc2ccc(Br)cc2)CC1 (stereo not given) | – | – | – | 69 | – | –
Cc1nn(-c2ccc(F)cc2F)c2c1-c1nc(N3CCCC3)ncc1CC2 | – | – | – | 16.2 | – | –
Cc1cc(C(=O)NC2CCCc3c2cnn3-c2ccccc2F)nc(C)n1 (stereo not given) | – | – | – | – | – | ·
COc1ccc(C(=O)N=C2SC3CS(=O)(=O)CC3N2Cc2ccccc2)cc1OC (stereo not given) | – | – | – | 15.9 | – | –
CC(C)[C@H](NC(=O)c1ccccc1F)C(=O)NC1CCCCCCC1 | – | – | – | – | – | ·
Cc1nc2cc(NS(=O)(=O)c3ccc(Br)cc3)ccc2n1C | – | – | – | – | – | ·
COC(=O)c1ccccc1NC(=O)N[C@@H](C)C(=O)OC | – | – | – | 16.3 | – | –
CC(C)Cn1c(=O)c(C(=O)Nc2ccncc2)c(O)c2ccccc21 | – | – | – | 34.7 | – | 22.6
CCN(c1c(C)n(C)n(-c2ccccc2)c1=O)S(C)(=O)=O | – | – | – | 69 | – | –
O=S(=O)(Nc1ccc(O)c(NS(=O)(=O)c2ccccc2)c1)c1ccccc1 | – | – | – | 17.5 | – | –
CCOC(=O)c1nn(-c2ccc(F)cc2)c(=O)cc1OCC(=O)Nc1ccc(F)c(F)c1 | – | – | – | – | – | ·
CC(C)C1NC2(C(=O)c3ccccc3C2=O)C2C(=O)N(c3ccc(F)cc3)C(=O)C12 (stereo not given) | – | – | – | 50 | – | –
CC12CCC(=O)N1C(C(=O)N1CCN(c3ccc(C(F)(F)F)cc3[N+](=O)[O-])CC1)CS2 (stereo not given) | – | – | – | – | – | ·
O=C1C2=C(SCCS2)C(=O)N1CCCO | – | – | – | 40.9 | – | 55.1
CC12CCC(=O)N1C(C(=O)N1CCN(S(=O)(=O)c3ccc(Br)cc3Cl)CC1)CS2 (stereo not given) | – | – | – | – | – | ·
O=C(Cc1cccs1)N1CCN(c2ccc([N+](=O)[O-])cc2)CC1 | – | – | – | – | – | ·
C[C@H](CO)N1C[C@H](C)[C@@H](CN(C)C(=O)Nc2ccc(C(F)(F)F)cc2)Oc2c(NS(=O)(=O)c3ccc(F)cc3)cccc2C1=O | – | – | – | – | – | ·
Cc1ccccc1OCC(=O)N/N=C1\CC(=O)CC(C)(C)C1 | – | – | – | – | – | ·
CC(=O)Nc1ccc(Nc2ccc3c4c(cc(=O)n3C)-c3ccccc3C(=O)c24)cc1 | – | – | – | 32.8 | – | 51.9
O=C1CN(C(=O)c2ccccc2F)C(c2ccccc2)c2cc(F)ccc2N1 (stereo not given) | – | – | – | 18.5 | – | –
SMILES | cardiac RTF act | Cardiac RTF inh | C-LANA FP | eLon inh | Keap1 Nrf2 FP | eLon confirm
Cc1cc(C)nc(SCc2ccc(C(=O)N/N=C3\CCCC(=O)C3)cc2)n1 | – | – | – | 22.6 | – | –
CCCCC1=CC2=C(c3ccco3)C(=O)C(C)(OC(=O)c3ccc(OC)cc3)C(=O)C2=CN1CC1CC1 (stereo not given) | – | – | – | 39.2 | – | 20.3
COc1ccc(-n2nc3c(c2NC(=O)CCCl)CSC3)cc1 | – | – | – | – | – | ·
O=C(CN1CCN(c2ccccn2)CC1)Nc1ccc([N+](=O)[O-])cc1C(=O)Nc1ccccc1F | – | – | – | – | – | ·
CN(C)CCCn1c2c3ccccc3ccc2c2oc(=O)c3ccccc3c21 | – | – | – | + | – | 23
CC(Sc1n[nH]c(-c2cccs2)n1)C(=O)N1CCCC1 (stereo not given) | – | – | – | – | – | ·
Cc1ccccc1C(=O)N1CCN(c2ccc(N3CCOCC3)nn2)CC1 | – | – | – | 23 | – | –
NC(=O)c1cc2c3ccccc3ccn2c1-c1ccccc1 | – | – | – | 25 | – | 18
CCCNC(=O)CN1C(=O)c2ccccc2Sc2ncccc21 | – | – | – | – | – | ·
O=C(c1ccccc1C(=O)N1CCN(c2ccccc2)CC1)N1CCN(c2ccccc2)CC1 | 32 | – | – | 34 | – | 17
Nc1cc2nc[nH]c2cc1N | – | – | – | 18 | – | –
CCOc1cc(-c2ccc(N)c(OCC)c2)ccc1N | – | – | – | 52 | – | 98
c1ccc(CC2CCN(C3=Nc4cccc5cccc3c45)CC2)cc1 | – | – | – | – | – | ·
O=C1c2sccc2-c2cccc3cccc1c23 | · | · | · | 54 | · | 30
C[C@H](O)[C@@H]1C(=O)N2CCc3c([nH]c4ccccc34)[C@@H]2C[C@@H]1N(C)C(=O)NC1CCCCC1 | · | · | · | – | · | ·
COc1cccc(NC(=O)/C=C/c2ccc(S(=O)(=O)N3CCOCC3)cc2)c1 | – | – | – | – | – | ·
C[C@@H](NC(=O)c1coc(=O)c(Br)c1)c1ccccc1 | – | – | – | – | – | ·
CCCCC1=CC2=C(c3ccco3)C(=O)C(C)(OC(=O)c3ccc(OC)cc3)C(=O)C2=CN1C(CO)CO (stereo not given) | – | – | – | 31.2 | – | –
O=C(c1[nH]c(C(F)(F)F)nc1-c1ccccc1)N1CCC(C(O)(c2ccccc2)c2ccccc2)CC1 | · | · | · | – | · | ·
Cc1cc(NC(=O)c2coc(=O)c(Br)c2)ccc1C(C)C | · | · | – | 24.3 | – | 18.9
CCOC(=O)C1=C(CSc2nc3c(cc2C#N)CN(C)CC3)OC(N)=C(C#N)C1c1ccc(Cl)cc1 (stereo not given) | – | – | – | – | – | ·
Fc1ccc2c(c1)C(c1ccncc1)=NNC(c1ccccc1)=N2 | – | – | – | – | – | ·
COc1ccc(NC2CCN(C3CC(=O)N(c4ccc(F)c(Cl)c4)C3=O)CC2)cc1 (stereo not given) | – | – | – | 17 | – | –
OCC1(Cc2cccc(C(F)(F)F)c2)CCN(Cc2cc3ccccc3o2)CC1 | – | – | – | 12.3 | – | –
Cc1ccc(N2C(=O)[C@@H]3[C@H](C2=O)C2c4ccccc4C=CN2[C@@H]3C(=O)c2ccco2)cc1 (stereo not given in full) | – | – | – | – | – | ·
CC1CN(C2=Nc3cccc4cccc2c34)CC(C)O1 (stereo not given) | – | – | – | 28.1 | – | –
CCOc1ccccc1C(=O)NCCCCNC(=O)c1ccccc1OCC | – | – | – | – | – | ·
O=C(Oc1ccc2c(c1)OCC2=O)c1ccccc1 | – | – | – | 18.9 | – | 23.1
Cc1cc(=O)n(CC(=O)NCCN2CCOCC2)c2c1c(C)nn2-c1ccccc1 | – | – | – | 16.6 | – | –
